49 sequences from the supplement of paper PMC3545927 can be followed below.

The target of the assay is furin, P09958. The experiment in a line: furin cleavage Z-score vs untreated control; higher = more cleavage, active = 3.5 or more, inactive = 1 or less, 8 variable residues between constant flanks. In a few lines: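 Sequencing of released DNA, tagged with adapters by PCR, gave read counts used as abundance. That DNA was freed when purified furin cut N-terminally bead-bound 8-mer peptides fused to a cDNA oligonucleotide, in 0.01 ml reactions at 1:10 enzyme:substrate in 50 mM HEPES pH 7.5 with CaCl2 and NaCl, lasting 7.5, 15 or 30 min. The cleavage Z-score was the lowess-adjusted log count versus furin-free reactions, scaled by median absolute deviation.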

The other results are listed elsewhere or left out. The hit rate among all sequences tested is not known here.

furin, P09958, sequence (P09958 whole entry, the tested form may be a part): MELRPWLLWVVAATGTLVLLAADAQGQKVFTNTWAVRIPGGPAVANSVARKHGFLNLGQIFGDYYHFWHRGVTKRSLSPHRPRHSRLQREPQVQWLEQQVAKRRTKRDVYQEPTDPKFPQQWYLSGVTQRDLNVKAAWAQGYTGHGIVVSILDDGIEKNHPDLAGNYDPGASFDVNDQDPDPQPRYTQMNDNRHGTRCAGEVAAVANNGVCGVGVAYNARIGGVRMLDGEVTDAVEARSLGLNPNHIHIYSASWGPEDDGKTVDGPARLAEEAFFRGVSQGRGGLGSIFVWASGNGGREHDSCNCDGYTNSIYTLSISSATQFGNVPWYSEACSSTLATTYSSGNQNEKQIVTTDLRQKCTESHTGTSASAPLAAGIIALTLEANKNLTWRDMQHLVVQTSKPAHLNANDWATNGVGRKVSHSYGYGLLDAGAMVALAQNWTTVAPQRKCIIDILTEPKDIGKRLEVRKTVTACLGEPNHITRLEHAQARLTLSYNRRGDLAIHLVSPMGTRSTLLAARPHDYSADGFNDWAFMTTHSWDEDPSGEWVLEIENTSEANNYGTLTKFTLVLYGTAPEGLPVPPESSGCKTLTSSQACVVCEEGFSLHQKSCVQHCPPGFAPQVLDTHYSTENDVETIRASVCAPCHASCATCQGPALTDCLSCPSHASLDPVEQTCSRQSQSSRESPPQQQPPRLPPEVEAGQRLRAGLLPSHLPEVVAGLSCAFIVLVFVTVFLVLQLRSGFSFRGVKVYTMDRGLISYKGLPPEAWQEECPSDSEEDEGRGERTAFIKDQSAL

In the case of CASSIASWAIAGNASASA [HC514], the “furin cleavage Z-score” value (7.5 min) was 0.395 (inactive), the “furin cleavage Z-score” value (15 min) is 0.651 (inactive) and the “furin cleavage Z-score” value (30 min) was determined as 2.3.

Consider CAMEECSQHLAGNASASA [HC14], for which the “furin cleavage Z-score” value (7.5 min) was 1.42, the “furin cleavage Z-score” value (15 min) is 0.653 (inactive) and the “furin cleavage Z-score” value (30 min) was determined as 1.44.

For CASSNRSYRDAGNASASA [FS-1419], the “furin cleavage Z-score” value was 2.48 (7.5 min), 3.58 (active) (15 min) and 4.08 (active) (30 min).

For CARKKREITEAGNASASA [FS-2963], the “furin cleavage Z-score” value (7.5 min) is 11.3 (active), the “furin cleavage Z-score” value (15 min) was 12.7 (active) and the “furin cleavage Z-score” value (30 min) was 9.25 (active).

Turning to CASMGREIRSAGNASASA [FS-1082], the “furin cleavage Z-score” value (7.5 min) was 4.08 (active), the “furin cleavage Z-score” value (15 min) was 3.82 (active) and the “furin cleavage Z-score” value (30 min) is 3.6 (active).

Take CAVVCCSMWYAGNASASA [HC2068]: the “furin cleavage Z-score” value (7.5 min) came out at 1.14, the “furin cleavage Z-score” value (15 min) is -0.944 (inactive) and the “furin cleavage Z-score” value (30 min) was 0.031 (inactive).

Take CACGNTLTCYAGNASASA [HC1515]: the “furin cleavage Z-score” value is, setting by setting: (7.5 min) -0.25 (inactive); (15 min) -2.28 (inactive); (30 min) -1.28 (inactive).

As to CARGDSRGSLAGNASASA [HC733], the “furin cleavage Z-score” value was -0.929 (inactive) (7.5 min), -0.316 (inactive) (15 min) and -0.341 (inactive) (30 min).

As to CARSSRSNGRAGNASASA [FS-3097], the “furin cleavage Z-score” value was -1.39 (inactive) (7.5 min), -0.51 (inactive) (15 min) and -1.39 (inactive) (30 min).

With CARSSREKRRAGNASASA [FS-377], the “furin cleavage Z-score” value was 6.18 (active) (7.5 min), 7.1 (active) (15 min) and 5.14 (active) (30 min).

In the case of CALTCYIKARAGNASASA [HC1517], the “furin cleavage Z-score” value (7.5 min) is -0.101 (inactive), the “furin cleavage Z-score” value (15 min) is 0.266 (inactive) and the “furin cleavage Z-score” value (30 min) was 1.28.

Consider CARSSRDSSAAGNASASA [FS-2092], for which the “furin cleavage Z-score” value (7.5 min) is -0.528 (inactive), the “furin cleavage Z-score” value (15 min) is -0.415 (inactive) and the “furin cleavage Z-score” value (30 min) was -0.31 (inactive).

Take CAGRCREKRRAGNASASA [FS-431]: the “furin cleavage Z-score” value is, setting by setting: (7.5 min) 6.37 (active); (15 min) 7.82 (active); (30 min) 6.78 (active).

CARSSRHPRRAGNASASA [FS-714]: the “furin cleavage Z-score” value is, setting by setting: (7.5 min) 5.43 (active); (15 min) 9.72 (active); (30 min) 6.86 (active).

In the case of CAMWHREKRRAGNASASA [FS-1141], the “furin cleavage Z-score” value (7.5 min) is 5.25 (active), the “furin cleavage Z-score” value (15 min) was 5.23 (active) and the “furin cleavage Z-score” value (30 min) was 5.34 (active).

With CAPQGDAAQKAGNASASA [NG3], the “furin cleavage Z-score” value is -0.23 (inactive) (7.5 min), -2.31 (inactive) (15 min) and 0.729 (inactive) (30 min).

CAVRVLEDGVAGNASASA [HC238]: the “furin cleavage Z-score” value was -0.328 (inactive) (7.5 min), -0.295 (inactive) (15 min) and 0.54 (inactive) (30 min).

Consider CARGSRPSWGAGNASASA [HC211], for which the “furin cleavage Z-score” value is, setting by setting: (7.5 min) -1.28 (inactive); (15 min) -0.0322 (inactive); (30 min) -1.24 (inactive).

For CARSFRSGDGAGNASASA [FS-2086], the “furin cleavage Z-score” value is 0.521 (inactive) (7.5 min), -1.18 (inactive) (15 min) and 0.00797 (inactive) (30 min).

With CARGKRSLDGAGNASASA [FS-2018], the “furin cleavage Z-score” value reads like this: (7.5 min) 10.4 (active); (15 min) 10.4 (active); (30 min) 8.84 (active).

With CARGKRHLQGAGNASASA [FS-2671], the “furin cleavage Z-score” value is 8.58 (active) (7.5 min), 8.16 (active) (15 min) and 8.59 (active) (30 min).

As to CAEVPCHQPSAGNASASA [HC2382], the “furin cleavage Z-score” value reads like this: (7.5 min) 0.495 (inactive); (15 min) -0.572 (inactive); (30 min) 1.13.

On to CAFLADGGCSAGNASASA [HC810], for which the “furin cleavage Z-score” value is -0.0827 (inactive) (7.5 min), -0.994 (inactive) (15 min) and -0.4 (inactive) (30 min).

For CAVVCCKMSYAGNASASA [HC111], the “furin cleavage Z-score” value (7.5 min) worked out at 2.65, the “furin cleavage Z-score” value (15 min) was 1.75 and the “furin cleavage Z-score” value (30 min) is 0.575 (inactive).

CAYKSRTKRSAGNASASA [FS-1581]: the “furin cleavage Z-score” value is, setting by setting: (7.5 min) 12.8 (active); (15 min) 13.7 (active); (30 min) 8.1 (active).

As to CAHRGVTKRSAGNASASA [FS-1593], the “furin cleavage Z-score” value (7.5 min) is 6.75 (active), the “furin cleavage Z-score” value (15 min) is 7.15 (active) and the “furin cleavage Z-score” value (30 min) is 6.87 (active).

For the sequence CAGRSRTKRSAGNASASA [FS-1332], the “furin cleavage Z-score” value by setting is: (7.5 min) 10.4 (active); (15 min) 9.78 (active); (30 min) 7.49 (active).

Consider CAGRSRPDRSAGNASASA [FS-533], for which the “furin cleavage Z-score” value was 5.97 (active) (7.5 min), 7.05 (active) (15 min) and 7.1 (active) (30 min).

Consider CAFCVQPEKGAGNASASA [HC1443], for which the “furin cleavage Z-score” value runs as follows: (7.5 min) -1.06 (inactive); (15 min) -0.187 (inactive); (30 min) 0.825 (inactive).

In the case of CAVVTCSMSYAGNASASA [HC2038], the “furin cleavage Z-score” value was 0.204 (inactive) (7.5 min), -0.0386 (inactive) (15 min) and -0.133 (inactive) (30 min).

As to CASTPCSNHLAGNASASA [HC2541], the “furin cleavage Z-score” value is 0.901 (inactive) (7.5 min), 1.16 (15 min) and 0.705 (inactive) (30 min).

Consider CAAKHRTKRSAGNASASA [FS-746], for which the “furin cleavage Z-score” value runs as follows: (7.5 min) 14.6 (active); (15 min) 14.7 (active); (30 min) 10.8 (active).

As to CAHRGPARRSAGNASASA [FS-1533], the “furin cleavage Z-score” value is, setting by setting: (7.5 min) 2.51; (15 min) 2.95; (30 min) 4.27 (active).

As to CASHQRTKRSAGNASASA [FS-1165], the “furin cleavage Z-score” value runs as follows: (7.5 min) 8.79 (active); (15 min) 9.17 (active); (30 min) 6.69 (active).

For the sequence CAKKQETKRSAGNASASA [FS-675], the “furin cleavage Z-score” value reads like this: (7.5 min) -0.996 (inactive); (15 min) 0.0553 (inactive); (30 min) 0.952 (inactive).

On to CAEVPCHRPNAGNASASA [HC2421], for which the “furin cleavage Z-score” value by setting is: (7.5 min) -0.123 (inactive); (15 min) 0.813 (inactive); (30 min) 1.61.

On to CAVVCPSMSYAGNASASA [HC100], for which the “furin cleavage Z-score” value (7.5 min) was -0.389 (inactive), the “furin cleavage Z-score” value (15 min) was 0.782 (inactive) and the “furin cleavage Z-score” value (30 min) was 1.57.

Turning to CAEQIRQDRSAGNASASA [FS-1453], the “furin cleavage Z-score” value is -0.0806 (inactive) (7.5 min), 0.259 (inactive) (15 min) and 0.047 (inactive) (30 min).

As to CAEQWRSRRSAGNASASA [FS-993], the “furin cleavage Z-score” value by setting is: (7.5 min) 10.6 (active); (15 min) 9.84 (active); (30 min) 7.38 (active).

Regarding CAHAWRSRRSAGNASASA [FS-1629], the “furin cleavage Z-score” value reads like this: (7.5 min) 10.5 (active); (15 min) 8.73 (active); (30 min) 8.99 (active).

Turning to CAGPGRPYRAAGNASASA [FS-784], the “furin cleavage Z-score” value (7.5 min) is -0.745 (inactive), the “furin cleavage Z-score” value (15 min) was 0.68 (inactive) and the “furin cleavage Z-score” value (30 min) is 0.71 (inactive).

For CARGRKSPSKAGNASASA [FS-2673], the “furin cleavage Z-score” value runs as follows: (7.5 min) -0.571 (inactive); (15 min) -0.51 (inactive); (30 min) -0.0739 (inactive).

As to CAGVSRSCRAAGNASASA [FS-1005], the “furin cleavage Z-score” value (7.5 min) was 3.78 (active), the “furin cleavage Z-score” value (15 min) was 4.22 (active) and the “furin cleavage Z-score” value (30 min) was 5.16 (active).

With CARGRRKTGEAGNASASA [FS-3251], the “furin cleavage Z-score” value is -0.45 (inactive) (7.5 min), -1.86 (inactive) (15 min) and 0.0435 (inactive) (30 min).

As to CARGRRSPHTAGNASASA [FS-3252], the “furin cleavage Z-score” value reads like this: (7.5 min) 7.13 (active); (15 min) 8.09 (active); (30 min) 6.93 (active).

For CARGRRDFPEAGNASASA [FS-2021], the “furin cleavage Z-score” value reads like this: (7.5 min) 1.74; (15 min) 3.62 (active); (30 min) 3.22.

For CAGARRSRRAAGNASASA [FS-422], the “furin cleavage Z-score” value runs as follows: (7.5 min) 7.16 (active); (15 min) 6.59 (active); (30 min) 5.19 (active).

Take CAGARRSVIGAGNASASA [FS-1983]: the “furin cleavage Z-score” value by setting is: (7.5 min) -0.924 (inactive); (15 min) 0.507 (inactive); (30 min) -0.671 (inactive).

Turning to CAGPSRQNRGAGNASASA [FS-1330], the “furin cleavage Z-score” value is -0.197 (inactive) (7.5 min), -0.893 (inactive) (15 min) and -0.697 (inactive) (30 min).
